Screening data as filed in PubChem.
Most compounds without a hit are left out; they make up all but 4.3% or so of the library.
GRIN3A LBD mod: binders of NR3A ligand-binding domain, primary screen, biophysical, differential scanning fluorimetry, uHTS; NR3A LBD differential scanning fluorimetry, Tm shift; 0% = protein alone, 100% = glycine-bound protein; Glutamate receptor ionotropic, NMDA 3A (GRIN3A) ligand-binding domain; Tm shift relative to glycine control, % at 25 µM; AID 1259313, 2017; actives 2.5% (n = 340,000);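 active = melting temperature shift of at least 10% of the positive control shift, at one fixed dose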
FAS TE block: FAS thioesterase domain inhibitors, primary screen, biochemical, fluorescence intensity, uHTS; AID 602261, 2012; recombinant FAS-TE, OMFH fluorogenic substrate, fluorescence endpoint; actives 0.67% (n = 360,000); inhibition, % at 15 µM;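 active = compounds whose normalised, plate-corrected inhibition of enzyme fluorescence in the single-dose primary screen is 50% or more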
ADAM10 inh: human ADAM10 inhibitors, primary screen, biochemical, QFRET, HTS; actives 0.62% (n = 370,000); recombinant ADAM10, EDANS/DABCYL FRET peptide cleavage, 3 h; inhibition, % at 7 µM;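 active = inhibition above a per-campaign cutoff equal to the mean of compounds falling between control-based bounds plus 3 SD, cut at about 20% in these data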
sPLA2-III inh: human group III sPLA2 inhibitors, primary screen, biochemical, QFRET, BODIPY PC-A2 liposome substrate; Group 3 secretory phospholipase A2 (Homo sapiens), Q9NZ20; QFRET BODIPY PC-A2 liposome hydrolysis, fluorescence; inhibition, % at 12.2 µM; actives 0.56% (n = 370,000);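 active = inhibition above mean plus 3 SD of compounds lying within the high and low control bounds, cut at about 19% in these data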
ADAM17 inh: ADAM17 inhibitors, primary screen, biochemical, QFRET | Disintegrin and metalloproteinase domain-containing protein 17 (Homo sapiens), P78536 | recombinant ADAM17, EDANS/DABCYL FRET peptide cleavage | inhibition, % at 6.95 µM | actives 0.83% (n = 370,000);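 active = inhibition above the mean of compounds lying between control limits plus 3 SD, set per campaign, cut at about 8.5% in these data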
ADAM10 counter: ADAM10 inhibitors, counter-screen for ADAM17 exosite inhibitor project, biochemical, FRET, human ADAM10; actives 47% (n = 2,900); inhibition, % at 6.95 µM; recombinant ADAM10, EDANS/DABCYL FRET peptide cleavage, 3 h; shares compounds with ADAM17 inh;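 active = mean inhibition over the triplicate runs exceeds the activity threshold set in the earlier primary screen, cut at about 20% in these data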
ADAM17 confirm: ADAM17 inhibitors, hit retest, confirmation, biochemical, QFRET peptide cleavage. inhibition, % at 6.95 µM. actives 65% (n = 2,900). recombinant ADAM17, EDANS/DABCYL QFRET peptide cleavage. AID 743257, 2014. shares compounds with ADAM17 inh;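 active = mean inhibition across replicates above the hit cutoff set in the primary screen, cut at about 8.5% in these data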
A number is an active result; n = inactive; x = not tested or not shown.

SMILES	GRIN3A LBD mod	FAS TE block	ADAM10 inh	sPLA2-III inh	ADAM17 inh	ADAM10 counter	ADAM17 confirm
Cc1noc(C)c1NC(=O)Nc1cccc2c1O[C@H](CN(C)S(=O)(=O)c1ccc(F)cc1)[C@@H](C)CN([C@H](C)CO)C2=O	n	n	n	n	11	n	n
CCN1CCN(c2cc(SC(C)C)nc(-c3ccc(OC)cc3)n2)CC1	n	n	n	n	13.3	23.3	15.1
Cc1ccc(Cn2cc(COC(=O)N3CCCC3)nn2)cc1	x	x	n	n	n	x	x
C[C@H]1C2CC(OC(=O)Nc3ccc(C(F)(F)F)cc3)C(C2)[C@H]2CCCCN21 (some centres not stated)	x	x	n	n	n	x	x
Cc1cccc2sc(NC(=O)CN(C)S(=O)(=O)c3ccc(Br)s3)nc12	n	n	n	n	8.8	44	24
O=C(Cc1ccccc1)NC1CCCc2c1cnn2-c1ccc(F)cc1F (configuration not stated)	x	x	n	n	n	x	x
O=C(OCc1ccccc1)N1CCC2CC1c1ccc(N3CCN(Cc4ccccc4)CC3)cc12 (configuration not stated)	x	x	n	n	n	x	x
Cc1ccc(S(=O)(=O)N(C)C[C@@H]2Oc3ccc(NS(=O)(=O)c4ccccc4)cc3CC(=O)N([C@@H](C)CO)C[C@H]2C)cc1	n	n	n	n	10.0	n	n
Cc1ccc(NC(=O)c2cc(S(=O)(=O)NCCC3=CCCCC3)ccc2F)cc1	14	n	23	n	14	34	18
O=C(c1ccc(NS(=O)(=O)c2cccs2)cc1)N1CCCCC1	n	n	n	n	n	x	x
CCn1c(=O)[nH]n(C/C(C)=C\c2c[n+](Cc3ccc4c(c3)OCO4)c(N)[nH]2)c1=O	x	x	n	n	n	x	x
Cc1[nH]n(-c2ccccc2)c(=O)c1N=Nc1ccc(F)cc1	n	n	n	n	n	x	x
Cn1cc(C(=O)N/N=C/c2cccs2)c2ccccc21	n	n	n	n	8.9	n	n
COc1ccc(NC(=O)c2nc(C)c(C3(C)CC(c4cccnc4)=NO3)s2)cc1 (configuration not stated)	n	n	n	n	11	n	10
CCCc1cc(C(=O)N2CCN(c3ccc(C(F)(F)F)cn3)CC2)sc1C	n	n	n	n	12.4	21.1	13.6
CCCOC(=O)c1ccc(Oc2c(-c3ccc(OCC)cc3O)n[nH]c2C)cc1	30.5	n	n	n	9.8	24.4	14.8
CC1(c2nnnn2Cc2ccccc2)CN(S(C)(=O)=O)CC(=O)N1Cc1cccs1 (configuration not stated)	x	x	n	n	n	x	x
CCN(c1ccc(OC)cc1)S(=O)(=O)c1nnc(NC(=O)C2CCCCC2)s1	n	n	n	n	10	n	n
O=C(NC(=S)NCCc1ccccc1)c1ccccc1F	n	n	n	n	10	n	n
Cn1cc(C2(c3c[nH]c4ccccc34)CCN(C(=O)OC(C)(C)C)CC2)c2ccccc21	x	x	n	n	11.1	n	n
CC(C)(C)OC(=O)N[C@H]1C=C[C@@H](CC(=O)OCC(F)(F)F)C1	x	x	n	n	n	x	x
COc1ccc(O)c(/C=N/NC(=O)c2ccc(CSc3nc(C)cc(C)n3)cc2)c1	n	n	n	n	14	n	9.5
COc1cccc(NC2c3ccccc3C(=O)N2Cc2ccccc2Cl)c1 (configuration not stated)	n	n	n	n	12	n	11
O=S(=O)(NCCC(c1ccc(F)cc1)c1ccco1)c1ccccc1 (configuration not stated)	n	n	n	n	13	n	11
COc1ccc(S(=O)(=O)Nc2ccc3cn[nH]c3c2)cc1C	n	n	n	n	n	x	x
SMILES	GRIN3A LBD mod	FAS TE block	ADAM10 inh	sPLA2-III inh	ADAM17 inh	ADAM10 counter	ADAM17 confirm
CCn1c(CNC(=O)COc2ccc(C(C)C)cc2)nnc1SCC(=O)Nc1cc(F)ccc1C	n	n	n	n	11.7	n	n
COc1cccc(N2CCN(CC(=O)NCc3cccc(OC)c3OC)CC2)c1	x	x	n	n	n	x	x
COc1ccccc1NC(=S)NCc1ccccn1	n	n	n	n	n	x	x
COc1ccc(CNC(=O)C2CCN(C(=O)[C@@H](CC(C)C)NC(=O)OC(C)(C)C)CC2)cc1	x	n	n	n	8.6	n	n
COc1ccc(S(=O)(=O)Nc2cc(Cl)ccc2OC)cc1	n	n	n	n	n	x	x
CC(C)C(C(=O)NCc1ccco1)N(C(=O)CNS(=O)(=O)c1ccccc1)C1CCCC1 (configuration not stated)	n	n	n	n	10	n	n
COc1ccccc1OCCNC(=O)CN1C(=O)NC2(CCCC2)C1=O	n	n	n	n	9.3	n	n
NC(=O)c1ncn([C@@H]2O[C@H](C(=O)N3CCN(Cc4ccccn4)CC3)[C@@H](O)[C@H]2O)n1	x	x	n	n	n	x	x
Cc1ccc(C2NC(=O)c3n[nH]c(C(C)C)c32)cc1 (configuration not stated)	x	x	n	n	n	x	x
O=c1c2cc3cc4c(cc3nc2ncn1Cc1cccnc1)OCO4	x	x	n	n	n	x	x
Cc1ccc2nc(CN(C)C(=O)[C@H]3O[C@@H](n4cnc(C(N)=O)n4)[C@H](O)[C@@H]3O)[nH]c2c1	x	x	n	n	n	x	x
CCC[C@H]1[C@@H](OC(=O)NCc2ccc(Cl)c(Cl)c2)CC[C@@]23CCCN2C(=O)CCC[C@@H]13	x	x	n	n	n	x	x
Cc1noc(C)c1S(=O)(=O)N(C)C[C@H]1Oc2c(NC(=O)C3CCCCC3)cccc2C(=O)N([C@H](C)CO)C[C@@H]1C	n	n	n	n	10	n	n
O=C(N[C@@H]1C[C@@H]2O[C@@H](CO)CC[C@@H]2O[C@@H]1CCc1ccc(-c2ccccc2)cc1)c1cnccn1	x	x	n	n	n	x	x
Cc1cn(CCC(=O)Nc2ccccc2N2CCOCC2)c2ccccc12	n	n	n	n	8.9	24.8	12.0
